Unmarked numbers belong to inactive results. Records with an inconclusive call do not appear. Where a call stands in place of a potency, no number is given. The source made the active and inactive calls. Unless noted, calls follow the shape of the dose curve; as a rule, active = well fitted curve in the direction sought with a large enough effect; inconclusive = small, poorly fitted or top-dose-only effect, or another doubt; inactive = no such curve, though single readings can be large; an effect the other way counts as inactive or inconclusive.
Key:
[1] = AP1 Signaling Pathway (AID 357; active = well fitted curve in either direction with a large enough effect, not every such curve was filed as active;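 also: ME-180 reporter cells stimulated with EGF at its EC50 level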); settings: ME-180 AP-1-bla reporter, EGF-induced, beta-lactamase ratio, 5 h; at 38 µM (top of the series)
Method in brief: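 A ratiometric CCF4 readout (405 nm excitation; 460 and 530 nm emission) quantified AP-1-driven beta-lactamase in ME-180 cells after 5 h with compound and EC50 EGF; AC50 values were derived for activators and inhibitors.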

[2] = molecular target: Cytochrome P450 1A2 (Homo sapiens) (UniProt P05177); test: p450-cyp1a2 (AID 410; calls by dose curve; also: potency is read from the fitted curve at half-maximal effect)
Cytochrome P450 1A2 (Homo sapiens), sequence (P05177 whole entry, looked up): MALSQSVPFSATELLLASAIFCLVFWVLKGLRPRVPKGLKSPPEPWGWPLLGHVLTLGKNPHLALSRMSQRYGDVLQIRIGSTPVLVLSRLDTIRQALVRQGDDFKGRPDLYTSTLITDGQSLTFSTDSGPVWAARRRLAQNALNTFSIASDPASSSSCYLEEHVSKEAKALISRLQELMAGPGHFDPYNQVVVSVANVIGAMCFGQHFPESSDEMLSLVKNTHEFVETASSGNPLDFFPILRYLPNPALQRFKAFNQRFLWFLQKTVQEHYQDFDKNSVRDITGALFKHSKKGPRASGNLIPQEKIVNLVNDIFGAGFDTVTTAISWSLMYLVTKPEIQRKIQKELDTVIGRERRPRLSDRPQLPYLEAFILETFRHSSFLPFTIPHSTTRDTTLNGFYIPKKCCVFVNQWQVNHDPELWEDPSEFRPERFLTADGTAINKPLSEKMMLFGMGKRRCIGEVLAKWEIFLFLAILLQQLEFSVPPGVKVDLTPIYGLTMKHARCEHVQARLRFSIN
Method in brief: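 Luminescent demethylation readout: Luciferin-ME (100uM, equal to Km) turned over by 20nM CYP1A2 for 60 min at room temperature after NADPH regeneration addition, following 10 min compound preincubation. Normalization used 57 uM furafylline as full inhibition.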

[3] = NFAT Signaling Pathway (AID 444; active = well fitted curve in either direction with a large enough effect, not every such curve was filed as active;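 also: carbachol stimulus at about its EC50 of 1 µM final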); settings: Jurkat NFAT-bla M1, carbachol, beta-lactamase ratio, 5 h; at 38 µM (top of the series)
Method in brief: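 Read-out: CCF4 FRET ratio (460 nm/530 nm) after 1 h RT dye loading, used for %activity and AC50 from titration series. Cells: Jurkat NFAT-β-lactamase/M1 line, treated with compound plus 1 uM carbachol for 5 h, 37 °C.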

[4] = molecular target: Glucocorticoid receptor (Homo sapiens) (UniProt P04150); test: GR-GFP Redistribution (AID 450;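 active = compounds whose dose series gives a full or clear partial fitted curve of increased nuclear translocation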; also: potency is read from the fitted curve at half-maximal effect); settings: U2OS GR-GFP nuclear translocation, laser cytometry, 2 h
Glucocorticoid receptor (Homo sapiens), sequence (P04150 whole entry, looked up, the tested form may be a part): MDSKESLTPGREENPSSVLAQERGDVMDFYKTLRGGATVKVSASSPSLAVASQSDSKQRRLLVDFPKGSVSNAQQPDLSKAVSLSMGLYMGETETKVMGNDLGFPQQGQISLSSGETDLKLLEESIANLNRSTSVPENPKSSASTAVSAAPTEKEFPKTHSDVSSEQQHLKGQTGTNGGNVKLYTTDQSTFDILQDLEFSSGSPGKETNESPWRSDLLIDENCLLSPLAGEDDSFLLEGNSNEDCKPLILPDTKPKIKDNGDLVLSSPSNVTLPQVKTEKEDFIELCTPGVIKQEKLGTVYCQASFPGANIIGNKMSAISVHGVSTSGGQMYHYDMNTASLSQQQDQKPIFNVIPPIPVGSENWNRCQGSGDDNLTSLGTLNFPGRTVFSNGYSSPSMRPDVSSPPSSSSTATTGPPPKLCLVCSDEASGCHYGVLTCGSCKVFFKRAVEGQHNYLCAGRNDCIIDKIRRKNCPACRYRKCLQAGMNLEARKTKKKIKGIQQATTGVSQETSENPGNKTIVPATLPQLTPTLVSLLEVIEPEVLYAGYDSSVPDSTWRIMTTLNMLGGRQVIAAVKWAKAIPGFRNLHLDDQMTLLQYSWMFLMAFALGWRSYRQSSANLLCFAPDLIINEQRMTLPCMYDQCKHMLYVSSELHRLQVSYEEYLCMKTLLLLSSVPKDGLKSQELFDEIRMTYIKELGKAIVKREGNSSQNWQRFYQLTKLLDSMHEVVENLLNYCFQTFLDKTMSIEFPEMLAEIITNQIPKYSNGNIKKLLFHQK

[5] = molecular target: Glucocorticoid receptor (Homo sapiens) (UniProt P04150); test: GR-EFC Redistribution (AID 451; calls by dose curve; also: potency is read from the fitted curve at half-maximal effect); settings: CHO-K1 GR-EFC translocation, beta-gal luminescence, 2 h
Method in brief: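 Translocation of GR-ED fusion to nuclear EA restores b-gal, read by luminescence after 1 h room-temperature detection. Engineered CHO-K1 biosensor cells, 1,000/well, exposed 2 h at 37 C to titrations up to 46 uM final.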

[6] = molecular target: Mitogen-activated protein kinase 10 (Mus musculus) (UniProt Q61831); test: JNK3 AlphaScreen Assay (AID 530; active = well fitted curve in either direction with a large enough effect, not every such curve was filed as active;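 also: kinase came from lysate of stimulated human HepG2 cells; signal reports phosphorylation of biotinylated GST-cJun 1-79 at Ser73 with 10 µM ATP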)
Method in brief: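 qHTS titrations with 15 min compound pre-incubation before adding ATP (10 uM final). Read-out: AlphaScreen of Ser73-phosphorylated biotin-GST-cJun using HepG2 lysate JNK3 activated by IL-1β and TNFα.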

[7] = molecular target: 3',5'-cyclic-AMP phosphodiesterase 4B (Homo sapiens) (UniProt Q07343); test: qHTS Assay for Inhibitors of PDE-IV (AID 607; active = well fitted activation curve with a large enough effect in the main read-out, with a control signal flat, not every such curve was filed as active)
3',5'-cyclic-AMP phosphodiesterase 4B (Homo sapiens), sequence (Q07343 whole entry, looked up): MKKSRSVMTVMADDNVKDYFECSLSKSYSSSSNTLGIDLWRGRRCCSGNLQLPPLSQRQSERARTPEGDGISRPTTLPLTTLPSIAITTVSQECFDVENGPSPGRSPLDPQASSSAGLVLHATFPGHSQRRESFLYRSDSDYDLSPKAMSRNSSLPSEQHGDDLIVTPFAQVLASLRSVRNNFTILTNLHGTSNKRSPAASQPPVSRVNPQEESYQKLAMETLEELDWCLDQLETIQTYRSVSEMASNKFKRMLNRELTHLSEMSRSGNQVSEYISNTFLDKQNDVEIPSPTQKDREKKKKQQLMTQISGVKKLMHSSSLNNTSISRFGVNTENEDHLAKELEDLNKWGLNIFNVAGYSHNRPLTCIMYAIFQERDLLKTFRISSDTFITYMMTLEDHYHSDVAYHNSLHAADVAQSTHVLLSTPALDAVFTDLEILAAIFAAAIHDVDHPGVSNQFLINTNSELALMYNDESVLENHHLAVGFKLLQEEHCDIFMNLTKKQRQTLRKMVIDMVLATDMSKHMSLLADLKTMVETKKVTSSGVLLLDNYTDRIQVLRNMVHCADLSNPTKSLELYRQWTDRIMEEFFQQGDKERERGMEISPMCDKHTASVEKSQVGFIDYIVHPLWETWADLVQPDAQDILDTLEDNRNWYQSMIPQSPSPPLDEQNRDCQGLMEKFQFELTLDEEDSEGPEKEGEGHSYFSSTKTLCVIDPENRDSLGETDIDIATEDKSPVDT
Method in brief: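 ACTOne HEK293 cells carry a modified cAMP-gated CNG channel and express endogenous PDE4; plated 1000 cells/well, compounds up to 22.9 uM final. Membrane-potential dye fluorescence (ex 535/em 590) was read; parental cells received 10 uM forskolin + 100 uM RO 20-1724.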

[8] = molecular target: Guanine nucleotide-binding protein G(i) subunit alpha-1 (Homo sapiens) (UniProt P63096); test: qHTS Assay for Inhibitors of RGS12 GoLoco Motif Activity (Green Fluorophore) (AID 879);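 also: negative values mean loss of peptide binding seen as reduced polarization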
Guanine nucleotide-binding protein G(i) subunit alpha-1 (Homo sapiens), sequence (P63096 whole entry, looked up): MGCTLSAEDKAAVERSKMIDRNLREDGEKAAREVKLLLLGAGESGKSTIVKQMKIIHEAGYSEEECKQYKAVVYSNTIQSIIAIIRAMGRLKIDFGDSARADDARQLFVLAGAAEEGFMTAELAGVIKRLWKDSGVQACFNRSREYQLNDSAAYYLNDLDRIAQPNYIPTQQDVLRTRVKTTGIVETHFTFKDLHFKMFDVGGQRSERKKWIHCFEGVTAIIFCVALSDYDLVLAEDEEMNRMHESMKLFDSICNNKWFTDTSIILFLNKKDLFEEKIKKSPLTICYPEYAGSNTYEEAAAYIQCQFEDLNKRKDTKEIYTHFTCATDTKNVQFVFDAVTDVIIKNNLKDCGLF
Method in brief: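 A drop in FITC polarization marked displacement of the FITC-tagged RGS12 GoLoco peptide (10 nM) from Gαi1 (50 nM). Compounds were incubated 10 min at room temperature in Tris pH 7.5 buffer containing 150 mM NaCl, 0.1 mM GDP and 0.05% NP40; unlabeled peptide titration served as control.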

[9] = qHTS Assay for Identification of Small Molecule Antagonists for NFkB Signaling Pathway (AID 895; active = well fitted inhibition curve with a large enough effect in the signal ratio, with a control signal flat, not every such curve was filed as active; the % refers to the signal ratio)
Method in brief: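 Beta-lactamase reporter read-out (460 and 530 nm emission ratio, 405 nm excitation, 2 hrs substrate loading RT) after 5 hr stimulation with 10 pM TNF alpha in compound-treated NFkB-bla ME-180 cells in low-serum medium.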

[10] = molecular target: Muscarinic acetylcholine receptor M1 (Rattus norvegicus) (UniProt P08482); test: qHTS Assay for Antagonists of Acetylcholine Muscarinic M1 Receptor: Kinetic Measurement of Intracellular Calcium Response (AID 943);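 also: Fluo-4 calcium signal as peak divided by basal fluorescence over 4 min; nearly all actives have a fitted effect of over 75% in size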
Muscarinic acetylcholine receptor M1 (Rattus norvegicus), sequence (P08482 whole entry, looked up): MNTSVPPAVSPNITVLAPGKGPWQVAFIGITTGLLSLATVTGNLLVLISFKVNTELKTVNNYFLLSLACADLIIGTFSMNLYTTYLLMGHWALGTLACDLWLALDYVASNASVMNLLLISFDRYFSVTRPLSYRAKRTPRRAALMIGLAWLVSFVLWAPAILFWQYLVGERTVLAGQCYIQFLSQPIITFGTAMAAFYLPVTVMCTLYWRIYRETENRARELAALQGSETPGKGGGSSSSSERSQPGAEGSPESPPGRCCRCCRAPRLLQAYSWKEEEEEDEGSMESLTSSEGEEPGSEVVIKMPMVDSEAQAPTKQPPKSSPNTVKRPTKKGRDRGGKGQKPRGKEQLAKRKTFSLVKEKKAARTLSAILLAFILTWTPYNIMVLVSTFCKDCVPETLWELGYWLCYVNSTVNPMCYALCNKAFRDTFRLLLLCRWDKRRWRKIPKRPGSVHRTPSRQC
Method in brief: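 Antagonism measured as reduction of carbachol-evoked (EC80, 100 nM final) calcium flux in rat M1-CHO cells after 10 min compound exposure. Fluo-4 signal read kinetically; ratio of maximal to basal fluorescence.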

[11] = molecular target: Alpha-galactosidase A (Homo sapiens) (UniProt P06280); test: Counterscreen for Glucocerebrosidase Inhibitors: qHTS Assay for Human alpha-Galactosidase at pH 4.5 (AID 992)
Method in brief: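 Citrate buffer pH 4.5, Tween-20 0.005%. Enzyme 2 nM, substrate 80 uM, 20 min RT. Stop pH 10. Fluorescence Ex 365/Em 440. AC50 by Hill fit.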

[12] = molecular target: alpha-glucosidase (Oryza sativa, rice) (UniProt Q653V4); test: Counterscreen for Glucocerebrosidase Inhibitors: qHTS Assay for Rice alpha-Glucosidase at pH 5.0 (AID 997)
Method in brief: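 Endpoint fluorogenic assay at pH 5.0: compounds (0.7 nM to 77 uM) titrated against 4 nM rice enzyme and 400 uM 4-MU-alpha-glucoside for 20 min at room temperature; NaOH/glycine stop, read ex 365/em 440 nm, Hill-fitted AC50.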

[13] = molecular target: DNA dC->dU-editing enzyme APOBEC-3G (Homo sapiens) (UniProt Q9HC16); test: qHTS for inhibitors of Vif-A3G interactions: Validation (AID 588379)
DNA dC->dU-editing enzyme APOBEC-3G (Homo sapiens), sequence (Q9HC16 whole entry, looked up): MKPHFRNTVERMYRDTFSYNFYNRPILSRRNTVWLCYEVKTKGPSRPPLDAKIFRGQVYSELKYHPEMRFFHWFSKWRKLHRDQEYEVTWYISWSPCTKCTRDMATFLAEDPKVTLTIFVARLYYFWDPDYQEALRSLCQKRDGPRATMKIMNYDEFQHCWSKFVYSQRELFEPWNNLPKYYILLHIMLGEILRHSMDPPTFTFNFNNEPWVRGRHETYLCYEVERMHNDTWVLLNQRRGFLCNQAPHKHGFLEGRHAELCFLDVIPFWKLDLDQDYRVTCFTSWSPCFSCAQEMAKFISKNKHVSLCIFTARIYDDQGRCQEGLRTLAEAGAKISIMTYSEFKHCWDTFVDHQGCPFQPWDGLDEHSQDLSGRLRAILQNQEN
Method in brief: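 Yellow fluorescence (Ex 488, Em 500-530) of Vif-coexpressing HeLa A3G-eYFP cells, scanned by Acumen cytometer, reports blocked A3G degradation. Cells plated at 700/well overnight at 37 deg C before compound addition, then a further overnight compound incubation at 37 deg C.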

[14] = tested on: Zika virus NS2B-NS3 protease; test: Primary screen GU AMC qHTS for Zika virus inhibitors (AID 1347154); also: nearly all actives have a fitted effect of over 70% in size; also: potency is read from the fitted curve at half-maximal effect
Method in brief: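 Fluorogenic AMC-substrate cleavage by noncovalent NS2B-NS3 protease complex (25 nM, pH 8.0 Tris buffer with Tween 20) followed for 15 minutes at room temperature (~20% conversion). Percent inhibition from ex340/em450 signal change, fitted by 4-parameter Hill equation.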

[15] = Stat Signaling Pathway (AID 446; active = well fitted curve in either direction with a large enough effect, not every such curve was filed as active;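 also: ME-180 cervical cancer cells given 40 pM IL-6 alongside compound; SIE-controlled beta-lactamase reporter measured as 460/530 nm FRET emission ratio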); settings: ME-180 (cervical carcinoma) SIE beta-lactamase reporter, IL-6 stimulated, 5 h; at 38 µM (top of the series)
Method in brief: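 Compound effects on IL-6-induced STAT reporter activity were measured in ME-180 cells. After overnight culture, cells were co-treated with 40 pM IL-6 for 5 hrs before beta-lactamase substrate loading at room temperature.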

[16] = molecular target: Cytochrome P450 2D6 (Homo sapiens) (UniProt P10635); test: qHTS Assay for Inhibitors and Substrates of Cytochrome P450 2D6 (AID 891); also: nearly all actives have a fitted effect of over 60% in size; also: potency is read from the fitted curve at half-maximal effect;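 as to activity change, negative = inhibition: luciferin methyl ether substrate demethylated by CYP2D6 with NADPH regeneration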
Cytochrome P450 2D6 (Homo sapiens), sequence (P10635 whole entry, looked up): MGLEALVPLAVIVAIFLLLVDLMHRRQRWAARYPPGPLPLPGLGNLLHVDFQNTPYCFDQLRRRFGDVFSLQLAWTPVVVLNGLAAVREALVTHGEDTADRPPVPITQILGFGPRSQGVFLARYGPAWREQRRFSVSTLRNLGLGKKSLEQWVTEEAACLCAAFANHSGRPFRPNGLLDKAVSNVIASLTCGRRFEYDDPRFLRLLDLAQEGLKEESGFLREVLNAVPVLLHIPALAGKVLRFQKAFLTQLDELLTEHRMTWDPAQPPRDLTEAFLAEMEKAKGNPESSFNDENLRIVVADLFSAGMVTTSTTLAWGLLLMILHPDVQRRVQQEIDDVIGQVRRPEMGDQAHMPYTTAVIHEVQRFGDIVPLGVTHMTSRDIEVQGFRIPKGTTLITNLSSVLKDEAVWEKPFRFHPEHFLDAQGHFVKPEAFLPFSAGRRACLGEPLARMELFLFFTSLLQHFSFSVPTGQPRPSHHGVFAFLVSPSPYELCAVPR
Method in brief: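 Luminescent read-out of luciferin formed by 5 nM human CYP2D6 demethylating 30 uM Luciferin-ME EGE (Km level) over 60 min at room temperature after NADPH regeneration addition. Data normalized to full inhibition by 1.43 uM quinidine.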

[17] = molecular target: Cytochrome P450 2C19 (Homo sapiens) (UniProt P33261); test: qHTS Assay for Inhibitors and Substrates of Cytochrome P450 2C19 (AID 899); also: nearly all actives have a fitted effect of over 60% in size; also: potency is read from the fitted curve at half-maximal effect
Cytochrome P450 2C19 (Homo sapiens), sequence (P33261 whole entry, looked up): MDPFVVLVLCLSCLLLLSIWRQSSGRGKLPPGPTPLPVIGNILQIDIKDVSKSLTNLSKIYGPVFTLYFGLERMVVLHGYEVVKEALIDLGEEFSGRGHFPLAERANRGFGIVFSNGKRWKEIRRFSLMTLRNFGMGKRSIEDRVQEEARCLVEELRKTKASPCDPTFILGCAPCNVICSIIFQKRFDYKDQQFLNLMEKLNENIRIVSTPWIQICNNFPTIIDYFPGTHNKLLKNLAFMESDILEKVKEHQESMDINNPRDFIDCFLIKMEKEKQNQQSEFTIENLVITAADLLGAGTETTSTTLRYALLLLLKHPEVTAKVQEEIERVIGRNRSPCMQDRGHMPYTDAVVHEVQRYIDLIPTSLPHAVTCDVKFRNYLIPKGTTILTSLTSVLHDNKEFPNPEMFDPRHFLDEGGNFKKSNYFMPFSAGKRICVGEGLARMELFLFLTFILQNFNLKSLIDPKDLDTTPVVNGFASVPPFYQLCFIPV
Method in brief: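 5nM enzyme + 10uM Luciferin-H EGE (=KM), 50mM KPO4; cpd pin-transferred, 10 min 37C; NADPH regen, 60 min 37C; stopped w/ luciferin detection reagent, 20 min; luminescence. Normalized to 57uM ketoconazole (AC100).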

[18] = molecular target: Muscarinic acetylcholine receptor M1 (Rattus norvegicus) (UniProt P08482); test: qHTS Assay for Antagonists of Acetylcholine Muscarinic M1 Receptor: Measurement of IP-One Response (AID 944); also: nearly all actives have a fitted effect of over 75% in size
Method in brief: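 IP1 accumulation measured via TR-FRET between d2-IP1 and Eu-cryptate anti-IP1 antibody after carbachol (200 nM, EC80) stimulation for 30 min; rat M1-transfected CHO cells received compound 10 min before agonist.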

[19] = molecular target: Ubiquitin carboxyl-terminal hydrolase 1 (Homo sapiens) (UniProt O94782); test: Inhibitors of USP1/UAF1: Pilot qHTS (AID 504865);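 also: rhodamine fluorescence freed from ubiquitin-rhodamine substrate followed over time; top concentration of the series differs between compounds; nearly all actives have a fitted effect of over 35% in size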
Ubiquitin carboxyl-terminal hydrolase 1 (Homo sapiens), sequence (O94782 whole entry, looked up): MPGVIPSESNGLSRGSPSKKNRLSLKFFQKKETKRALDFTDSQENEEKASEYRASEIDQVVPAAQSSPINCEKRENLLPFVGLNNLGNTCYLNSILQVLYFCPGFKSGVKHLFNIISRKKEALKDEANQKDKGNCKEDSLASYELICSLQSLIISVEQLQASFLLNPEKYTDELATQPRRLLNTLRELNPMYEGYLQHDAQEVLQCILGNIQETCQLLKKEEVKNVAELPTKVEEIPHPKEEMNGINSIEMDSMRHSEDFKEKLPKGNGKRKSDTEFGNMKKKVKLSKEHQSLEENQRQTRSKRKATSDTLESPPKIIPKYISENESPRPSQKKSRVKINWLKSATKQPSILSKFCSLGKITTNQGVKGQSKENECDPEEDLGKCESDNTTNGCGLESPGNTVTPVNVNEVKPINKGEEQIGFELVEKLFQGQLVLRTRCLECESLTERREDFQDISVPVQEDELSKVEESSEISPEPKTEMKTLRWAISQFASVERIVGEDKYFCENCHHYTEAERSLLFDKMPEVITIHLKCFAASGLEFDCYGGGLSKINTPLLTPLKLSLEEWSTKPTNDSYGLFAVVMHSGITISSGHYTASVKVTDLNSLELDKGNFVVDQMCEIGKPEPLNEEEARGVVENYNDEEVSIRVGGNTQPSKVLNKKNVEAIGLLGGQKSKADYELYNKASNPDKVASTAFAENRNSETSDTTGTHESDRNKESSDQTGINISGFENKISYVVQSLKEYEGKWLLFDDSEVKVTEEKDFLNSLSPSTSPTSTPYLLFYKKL
Method in brief: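 In 50mM HEPES pH 7.8 containing 0.5mM EDTA, 1mM TCEP, 0.1 mg/ml BSA and 0.01% Tween-20, 1nM USP1/UAF1 is exposed to compound for 15 min, then Ub-Rho (150nM final) is added and fluorescence is read over time.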

[20] = molecular target: Cytochrome P450 2C9 (Homo sapiens) (UniProt P11712); test: qHTS Assay for Inhibitors and Substrates of Cytochrome P450 2C9 (AID 883); also: potency is read from the fitted curve at half-maximal effect; nearly all actives have a fitted effect of over 60% in size
Method in brief: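 Inhibition of CYP2C9 is scored as loss of luminescence, with 57uM sulphaphenazole defining 100% inhibition. Substrate Luciferin-H is used at 100uM, equal to its KM; enzyme at 10nM in 25mM KPO4, 60 min at 37C with NADPH regeneration.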

[21] = molecular target: Cytochrome P450 2D6 (Homo sapiens) (UniProt P10635); test: Cytochrome P450 family 2 subfamily D member 6 (CYP2D6) small molecule antagonists: luciferase biochemical (cell-free) qHTS assay (AID 1645840; active = well fitted curve in the direction sought with a large enough effect in the repeat runs; an effect the other way counts as inactive or inconclusive; also: nearly all actives have a fitted effect of over 55% in size)
Method in brief: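 P450-Glo CYP2D6 system: proluciferin substrate converted by enzyme to luciferin, read by luminescence proportional to activity. Enzyme-substrate mix with compound 10 min at room temperature, then NADPH regeneration 1 h before detection reagent.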

[22] = molecular target: Cytochrome P450 2C9 (Homo sapiens) (UniProt P11712); test: Cytochrome P450 family 2 subfamily C member 9 (CYP2C9) small molecule antagonists: luciferase biochemical (cell-free) qHTS assay (AID 1645842; active = well fitted curve in the direction sought with a large enough effect in the repeat runs; an effect the other way counts as inactive or inconclusive; also: nearly all actives have a fitted effect of over 55% in size)
Method in brief: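 P450-Glo CYP2C9 system: proluciferin substrate with enzyme in mix containing 0.4% BSA, 10 min at room temperature, then NADPH regeneration solution added and incubated 1 h at 37C. Detection reagent stopped reaction; luminescence read after 20 min as RLU.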

[23] = molecular target: Cytochrome P450 3A4 (Homo sapiens) (UniProt P08684); test: qHTS Assay for Inhibitors and Substrates of Cytochrome P450 3A4 (AID 884); also: potency is read from the fitted curve at half-maximal effect; nearly all actives have a fitted effect of over 50% in size
Method in brief: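 Luminescent readout of luciferin produced by CYP3A4 (20 nM) dealkylation of Luciferin-PPXE, 25 uM (its KM). NADPH-driven reaction ran 60 min at RT after 10 min compound preincubation; data scaled to 57 uM ketoconazole as 100% inhibition.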

[24] = molecular target: Cytochrome P450 3A4 (Homo sapiens) (UniProt P08684); test: qHTS Assay for Activators of Cytochrome P450 3A4 (AID 885); also: nearly all actives have a fitted effect of over 65% in size
Method in brief: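 CYP3A4 activity: Luciferin-PPXE O-dealkylation, 25uM substrate, 200mM KPO4, RT throughout. Read-out is luciferase luminescence; higher values reflect activation.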

With `NS(=O)(=O)c1cc2c(cc1Cl)N[C@@H]([C@@H]1C[C@@H]3C=C[C@H]1C3)NS2(=O)=O` the activity change, negative = inhibition [1] was -0.109%, the Potency [2] was “inactive” and the activity change, negative = inhibition [3] was 4.22%. The Potency [4] was greater than 46 µM, the Potency [5] was greater than 46 µM and the Potency [6] was “inactive”. For the same compound, the Potency [7] was “inactive”, the outcome [8] was “inactive” and the Potency [9] was “inactive”. The Potency [10] was “inactive”, the outcome [11] was “inactive” and the outcome [12] was “inactive”. The Potency [13] was “inactive” and the Potency [14] was “inactive”.

For `COc1cc2nc(N3CCN(C(=O)[C@H]4CCCO4)CC3)nc(N)c2cc1OC`, the activity change, negative = inhibition [1] was 14.3%, the Potency [2] was “inactive” and the activity change, negative = inhibition [3] was -4.26%. The activity, negative = inhibition [15] was 7.77%, the Potency [4] was greater than 46 µM and the Potency [5] was greater than 46 µM. The Potency [6] was “inactive”, the Potency [7] was “inactive” and the outcome [8] was “inactive”. The Potency [16] was “inactive”, the Potency [17] was “inactive” and the Potency [18] was “inactive”. The outcome [12] was “inactive”, the Potency [13] was “inactive” and the Potency [14] was 26.7 µM (active).

In the case of `OC[C@H]1NC[C@@H](O)[C@@H](O)[C@H]1O`, the Potency [2] is reported as “inactive”, the Potency [4] is reported as greater than 46 µM and the Potency [5] is reported as greater than 46 µM. For the same compound, the Potency [6] was “inactive”, the Potency [7] was “inactive” and the Potency [19] was “inactive”. For the same compound, the Potency [13] was “inactive” and the Potency [14] was “inactive”.

With `N[C@@H](C(=O)O)c1ccc(C(=O)O)c(O)c1` the Potency [2] was “inactive”, the Potency [4] was greater than 46 µM and the Potency [5] was greater than 46 µM. For the same compound, the Potency [6] was “inactive”, the Potency [19] was “inactive” and the Potency [13] was “inactive”. For the same compound, the Potency [14] was 23.8 µM (active).

For `CN(CC[C@@H](Oc1ccc(-c2ccccc2)cc1)c1ccc(F)cc1)CC(=O)O`, the Potency [2] was “inactive”, the Potency [4] was greater than 46 µM and the Potency [5] was greater than 46 µM. For the same compound, the Potency [6] was “inactive”, the Potency [20] was 2.51 µM (active) and the Potency [17] was 6.31 µM (active). For the same compound, the Potency [13] was “inactive”, the Potency [14] was “inactive” and the Potency [21] was “inactive”. The Potency [22] was “inactive”.

In the case of `N=C(N)SCCc1ccc(OCc2ccc([N+](=O)[O-])cc2)cc1`, the Potency [2] is reported as 31.6 µM (active), the Potency [4] is reported as greater than 46 µM and the Potency [5] is reported as greater than 46 µM. For the same compound, the Potency [6] was “inactive”, the Potency [7] was “inactive” and the Potency [19] was “inactive”. The Potency [13] was “inactive” and the Potency [14] was “inactive”.

With `O=C(NCCCN1CCCCCC1)[C@@H](c1ccccc1)C1CCCCC1` the Potency [2] was 31.6 µM (active), the Potency [4] was greater than 46 µM and the Potency [5] was greater than 46 µM. The Potency [23] was 3.98 µM (active), the Potency [24] was “inactive” and the Potency [16] was 0.631 µM (active). The Potency [19] was “inactive”, the Potency [13] was “inactive” and the Potency [14] was “inactive”.

Source: PubChem BioAssay (NCATS)
